Over roughly 33,000 sequences, “e-score” has its median near -0.053; the highest 2% begin near 0.38. Only a selection was taken, and the highest values are over-represented in it overall.
Each sequence was assayed against T1, SIX1 homeodomain (reference allele) (human, UniProt Q15475 108-198) (assay: universal protein binding microarray; Universal all-10-mer PBM (8x60K, AMADID 030236), 300 nM GST-tagged protein, Alexa Fluor 488 anti-GST; buffer, salt, pH and temperature not stated (as in Berger); high values mean tight binding). Conditions: protein: ivt; tags: N-terminal GST; dsDNA, one strand shown.
T1 sequence: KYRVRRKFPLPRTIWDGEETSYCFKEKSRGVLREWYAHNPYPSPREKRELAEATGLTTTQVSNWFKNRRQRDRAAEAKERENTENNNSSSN
Summary of the method: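 After in vitro transcription/translation, GST-tagged homeodomains were quantified against a recombinant GST standard curve by anti-GST western blot. They were then placed in duplicate at 300 nM final concentration on universal 'all 10-mer' protein binding microarrays of 8×60K format.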

Sequence | binding signal [E-score]
ATCGCTCA | 0.192 ± 0.00955
AGGATACC | 0.457 ± 0.00534
CACGATCC | 0.342 ± 0.0744
ACGATCCC | 0.337 ± 0.0613
ACTATACT | 0.211 ± 0.0749
GGTATTTA | 0.191 ± 0.035
GATCCTAA | 0.262 ± 0.00612
CCCGCGAG | 0.206 ± 0.0166
CCTATCCC | 0.291 ± 0.0369
GATCATTA | 0.348 ± 0.0458
CGAATACA | 0.151 ± 0.0627
CGATCTTA | 0.197 ± 0.0344
CTGGGGTC | 0.164 ± 0.0399
GTATCTAA | 0.374 ± 0.0214
AACCGATA | 0.41 ± 0.00758
ATATACGC | 0.244 ± 0.0546
ATTATATC | 0.329 ± 0.0838
AGATACCT | 0.42 ± 0.0259
ATATAAGG | 0.189 ± 0.0368
ATCAGTAC | 0.2244 ± 0.00203
TATCCTGA | 0.382 ± 0.0186
AAACCCGG | 0.163 ± 0.0401
CGGACACC | 0.3658 ± 0.00136
ATCAACAA | 0.222 ± 0.0259
ATCTCCGA | 0.258 ± 0.0265

Sequence | binding signal [E-score]
ATACACAG | 0.289 ± 0.0145
AAAATACC | 0.181 ± 0.0716
ACCGGATC | 0.417 ± 0.0393
CAGTAGTA | 0.154 ± 0.00593
CACCGATC | 0.305 ± 0.0428
ATAGCCCC | 0.181 ± 0.0335
ATTTGATC | 0.215 ± 0.0531
CGGGATTA | 0.263 ± 0.0233
CTACAGTA | 0.152 ± 0.00721
TATCACGA | 0.373 ± 0.0201
GCGATACA | 0.3759 ± 0.00354
GAGTATCA | 0.47 ± 0.0248
AGTGTATC | 0.43 ± 0.00296
ACACCTAA | 0.261 ± 0.0204
CCTATACC | 0.311 ± 0.00556
CGCATCGA | 0.208 ± 0.103
CCTATAGA | 0.157 ± 0.037
CCGTAATC | 0.169 ± 0.00918
ACACCACA | 0.328 ± 0.0113
GGATACAA | 0.354 ± 0.037
AATACCGG | 0.273 ± 0.0276
GATCAACC | 0.319 ± 0.0399
ATATGAGG | 0.156 ± 0.0225
TACTCACA | 0.165 ± 0.0208
ACGTATTC | 0.234 ± 0.0548

Sequence | binding signal [E-score]
TCACCCGA | 0.157 ± 0.0682
ATCTGCCA | 0.187 ± 0.0302
ATATCTTG | 0.271 ± 0.0944
ATCATCGC | 0.326 ± 0.0174
CCCGATAC | 0.438 ± 0.0253
CGCATATC | 0.414 ± 0.0167
AGACCGAT | 0.179 ± 0.0125
AAGCGATA | 0.376 ± 0.0611
ATAGTAGC | 0.187 ± 0.0294
ATCGATGG | 0.185 ± 0.0344
AGCCGGCT | 0.1726 ± 0.000438
CGATCCAC | 0.375 ± 0.0695
ACATACCC | 0.194 ± 0.0165
CGTGTCAG | 0.202 ± 0.0504
ATACTTCC | 0.241 ± 0.0829
ATCTCACC | 0.335 ± 0.0374
CTGATCAG | 0.313 ± 0.0448
TGACACCA | 0.466 ± 0.0154
GGCTAATA | 0.201 ± 0.0383
GAGGTATA | 0.365 ± 0.0614
AGAGATAG | 0.153 ± 0.0279
ATGCCAGG | 0.161 ± 0.00747
GGGCTAGA | 0.209 ± 0.0223
CCTGAGAC | 0.168 ± 0.0173
AGATATAC | 0.38 ± 0.0393

Sequence | binding signal [E-score]
ATATATGA | 0.233 ± 0.0893
CGATACCC | 0.4916 ± 0.00317
ACATTGAT | 0.154 ± 0.01
AGGGGGTA | 0.294 ± 0.0383
ATTATATA | 0.254 ± 0.0255
TACTCGGA | 0.162 ± 0.0415
GAGGATCA | 0.369 ± 0.0176
ATATCATC | 0.46 ± 0.0219
GATCAAGA | 0.191 ± 0.0318
GGTATACA | 0.3843 ± 0.00371
GGGATACA | 0.383 ± 0.0303
TATCCCCA | 0.35 ± 0.00527
ACACCCAC | 0.221 ± 0.0764
CAGATTGA | 0.219 ± 0.0123
CCCGGGTC | 0.288 ± 0.0806
AAGATACA | 0.265 ± 0.0451
CAGTGTCA | 0.249 ± 0.0216
GTGGTATA | 0.3 ± 0.0344
AGGTGTAA | 0.165 ± 0.116
GGTGTCAC | 0.476 ± 0.0116
TATCAGGA | 0.397 ± 0.00041
GCTATCTA | 0.169 ± 0.00501
AAGTGGAT | 0.182 ± 0.0178
CCGGCTAA | 0.178 ± 0.0089
ATATCGGG | 0.4018 ± 0.00171

Sequence | binding signal [E-score]
AGATCACG | 0.306 ± 0.0143
ATCGCCCC | 0.253 ± 0.0184
AGTGTATA | 0.291 ± 0.0334
AGCCGGTA | 0.169 ± 0.00673
ACCCGTAT | 0.391 ± 0.00477
AGTGGGAT | 0.333 ± 0.0228
ACTATCCC | 0.294 ± 0.0143
ACATAGTA | 0.205 ± 0.029
CATATTAA | 0.175 ± 0.121
ATCGTATA | 0.324 ± 0.00599
GAGCCGGA | 0.166 ± 0.0429
GCCGATCA | 0.229 ± 0.0129
GGATGGTA | 0.214 ± 0.0386
AACCTATC | 0.246 ± 0.0031
ATCACCTG | 0.33 ± 0.0102
AGGATTAA | 0.243 ± 0.0865
GCTAATAC | 0.244 ± 0.0389
GTGTATCA | 0.4623 ± 0.00404
ACAGGGTA | 0.267 ± 0.0137
TCATATGA | 0.303 ± 0.0253
AGATAGCC | 0.247 ± 0.0195
CCCTCTCA | 0.17 ± 0.048
CATATATC | 0.341 ± 0.0628
CGCCGATC | 0.258 ± 0.0126
GATAGTAA | 0.221 ± 0.00274

Sequence | binding signal [E-score]
GGGGATGA | 0.267 ± 0.0256
CATCCGGA | 0.21 ± 0.0635
TACCCCCA | 0.243 ± 0.0116
ATATCCAG | 0.373 ± 0.0215
CTAAGATC | 0.207 ± 0.011
GTCGGATA | 0.407 ± 0.00687
ATCTCCCA | 0.238 ± 0.0314
GAGGATAA | 0.278 ± 0.00471
TACAGGTA | 0.244 ± 0.0285
ATGTGAGA | 0.165 ± 0.0625
CAATATAC | 0.197 ± 0.0146
CCGACAGA | 0.195 ± 0.026
AGCTATAT | 0.2 ± 0.0474
GATCATAC | 0.3778 ± 0.00307
ACACCGGT | 0.39 ± 0.0245
CTATCGCC | 0.179 ± 0.0265
AATGGATA | 0.354 ± 0.0168
AGTAGATA | 0.334 ± 0.0532
ATCACCGA | 0.251 ± 0.0115
ATTGGATC | 0.365 ± 0.0365
TACCGATA | 0.375 ± 0.0115
TGACCCCA | 0.198 ± 0.0237
ATTGGATA | 0.297 ± 0.05
ATGATCAC | 0.309 ± 0.0105
AAGTATAT | 0.184 ± 0.103

Sequence | binding signal [E-score]
GGATCGAC | 0.297 ± 0.113
CTGGCATA | 0.228 ± 0.0218
ATCTACAG | 0.152 ± 0.023
TGATCCCA | 0.3763 ± 0.00132
CGGGATAC | 0.408 ± 0.0263
CATACACG | 0.157 ± 0.0344
CCCGTATC | 0.469 ± 0.0109
ATACCCGC | 0.3787 ± 0.00251
AATATCCT | 0.282 ± 0.0516
ACTATCTC | 0.209 ± 0.0851
GCAAGATA | 0.17 ± 0.0455
GCCATATA | 0.215 ± 0.0356
GCAGATAC | 0.3749 ± 0.000573
ATCCAACC | 0.173 ± 0.00282
TATCTAAA | 0.301 ± 0.0245
ATGATCCA | 0.391 ± 0.0192
ATCGTACC | 0.217 ± 0.0516
CGTGTATA | 0.247 ± 0.0518
ATTCCGTG | 0.156 ± 0.0528
ACTGCTAT | 0.177 ± 0.0391
ACTGATCC | 0.398 ± 0.007
ATCATACC | 0.351 ± 0.0212

From publication PMC10668032, “Altered binding affinity of SIX1-Q177R correlates with enhanced WNT5A and WNT pathway effector expression in Wilms tumor”
